From PubChem BioAssay
This excerpt belongs to a sample that is enriched for hits.
CHX counter: Cycloheximide Counterscreen for Small Molecule Inhibitors of Shiga Toxin; cell reporter, cycloheximide protein synthesis inhibition counterscreen; max response, %; 300,000 tested, 12% active; AID 2314, 2010; in the data active means max response mostly above about 13%, no sharp cut-off; inactive means mostly below about 14%; further: read at 38.3 µM for the half of the compounds with a filed dose
AmpC inh no detg: qHTS Inhibitors of AmpC Beta-Lactamase (assay without detergent) | P00811 | AmpC nitrocefin hydrolysis, absorbance 480 nm, 0.0001% Triton | Potency, µM (titrated, usually from 57.1 µM), actives largely listed as inhibitors | 330,000 tested, 0.52% active; further: nearly all actives have a fitted effect of over 20% in size
Target sequence (P00811 whole entry, looked up): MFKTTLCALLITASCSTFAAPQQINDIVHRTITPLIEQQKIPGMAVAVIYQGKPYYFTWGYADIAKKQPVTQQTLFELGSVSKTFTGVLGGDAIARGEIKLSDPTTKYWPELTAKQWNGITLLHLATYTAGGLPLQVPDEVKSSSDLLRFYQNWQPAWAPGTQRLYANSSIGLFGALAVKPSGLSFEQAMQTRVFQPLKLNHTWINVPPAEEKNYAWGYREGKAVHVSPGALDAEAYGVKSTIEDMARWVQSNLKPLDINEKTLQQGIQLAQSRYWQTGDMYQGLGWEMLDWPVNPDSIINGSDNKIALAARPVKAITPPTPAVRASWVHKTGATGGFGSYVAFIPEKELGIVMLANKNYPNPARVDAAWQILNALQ
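AmpC (5.3 nM in the dispensed reagent) in 20 mM phosphate pH 7.0 with 0.01% (detergent screen) or 0.0001% Triton X-100 was preincubated with compounds for 15 min at room temperature. Nitrocefin was then added from an 800 uM solution, and hydrolysis was followed at 480 nm.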
Shiga toxin inh: A qHTS for Small Molecule Inhibitors of Shiga Toxin. Vero cells, Shiga toxin protein synthesis inhibition reporter. inhibition, % at 38.7 µM. 290,000 tested, 9.2% active; in the data active means inhibition mostly above about 28%, no sharp cut-off; inactive means mostly below about 43%
SARS PLpro yeast: qHTS of Yeast-based Assay for SARS-CoV PLP. 330,000 tested, 0.19% active. AID 485353, 2010. Potency, µM (series often up to 32.9 µM), hits mostly activators. S. cerevisiae expressing SARS-CoV PLpro, growth rescue; calls by dose curve; further: nearly all actives have a fitted effect of over 55% in size
AmpC detergent: qHTS Inhibitors of AmpC Beta-Lactamase (assay with detergent); P00811; AmpC hydrolysis of nitrocefin, absorbance 480 nm, 0.01% Triton; Potency, µM (doses to about 114 µM), hits mostly inhibitors; 370,000 tested, 0.041% active; AID 485294, 2010; further: nearly all actives have a fitted effect of over 25% in size
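AmpC (5.3 nM in the dispensed reagent) in 20 mM phosphate pH 7.0 with 0.01% (detergent screen) or 0.0001% Triton X-100 was preincubated with compounds for 15 min at room temperature. Nitrocefin was then added from an 800 uM solution, and hydrolysis was followed at 480 nm.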
AMA1-RON2 inh: qHTS for Inhibitors of AMA1-RON; Towards Development of Antimalarial Drug Lead: Primary Screen. AlphaScreen AMA1-biotinylated RON2 peptide binding. Potency, µM (highest dose often 58.2 µM), actives largely listed as inhibitors. 360,000 tested, 0.2% active; further: nearly all actives have a fitted effect of over 45% in size
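AMA1 (3D7) with his tag at 25 nM final met compounds first, then biotinylated RON2 peptide at 25 nM; detection used donor plus acceptor beads, 10 µg/mL apiece, read by AlphaScreen after 30 min at room temperature.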
Each line names hits and unclear results; the compound was inactive in the other large screens; ! = a repeat was not active. Unless noted, the call rests on the fitted dose curve; in most records, active means well fitted curve in the direction sought with a large enough effect; inconclusive means small, poorly fitted or top-dose-only effect, or another doubt; inactive means no such curve, though single readings can be large; an effect the other way counts as inactive or inconclusive.

C=C(C(=O)c1ccccc1)C(c1ccccc1)C(C)C(=O)c1ccccc1 (centres undefined)	none
CC(C)(C)C(=O)Nc1ccc(-c2csnn2)cc1	CHX counter 50, Shiga toxin inh 44
C=C(C(=O)c1ccccc1)C(C)C(=C)C(=O)c1ccccc1	CHX counter 38
COc1ccc(C2=NC(c3ccccc3)CO2)cc1 (centres undefined)	CHX counter 56, Shiga toxin inh 96 (no result: AMA1-RON2 inh)
O=C(Nc1nnc(-c2ccccc2)o1)C1CCCCC1	AmpC detergent inconclusive
O=C1CN(C(=O)CSc2nnc3ccccn23)c2ccccc2N1	none
CC(Sc1nnc2ccccn12)C(=O)N1CCc2ccccc2C1 (centres undefined)	CHX counter 20
C/C(=N/NC(=O)CNC(=O)Cc1ccc(Cl)cc1)c1ccco1	none
Cc1cc(N2CCCCC2)n2ncc(-c3ccccc3)c2n1	CHX counter 60
COc1ccc(/C=C2\C(=O)ON=C2c2ccccc2)cc1	none
COc1ccc(N2CSC3=C(C#N)C(c4cccs4)CC(=O)N3C2)cc1 (centres undefined)	CHX counter 18.1
O=C(Oc1ccc2ccc(O)cc2c1)C1CCCCC1	none
O=C(c1ccc(Cl)cc1)c1coc2ccc(O)cc12	CHX counter 42.8, Shiga toxin inh 73.2, AmpC detergent inconclusive
COc1ccc(C2/C=C\CN(S(=O)(=O)c3ccc(-c4ccccc4)cc3)CC(=O)N2Cc2ccc(F)cc2)cc1 (centres undefined)	Shiga toxin inh 68!
CCc1ccccc1NC(=O)C1COc2ccccc2O1 (centres undefined)	none (no result: Shiga toxin inh)
Cc1c(C(=O)Nc2ccc(Cl)cc2)c2ccccn2c1CCc1ccncc1	CHX counter 28, Shiga toxin inh 39
c1ccc(-c2noc(-c3ccco3)n2)nc1	CHX counter 29, Shiga toxin inh 36
Cc1ccc(NS(=O)(=O)c2ccc(C(=O)NCCCN3CCCC3=O)cc2)cc1C	none (no result: CHX counter, Shiga toxin inh)
CCCn1c(N)c(C(=O)CN2CCN(S(=O)(=O)c3cccc(Cl)c3)CC2)c(=O)[nH]c1=O	none (no result: CHX counter, Shiga toxin inh, AmpC detergent)
Cc1ccc(-c2csc(=Nc3ccccc3)n2CCCO)cc1	none (no result: CHX counter, AmpC inh no detg, Shiga toxin inh, SARS PLpro yeast, AMA1-RON2 inh)
O=C(NCCN1CCCCCC1)c1ccc(N2CCCC2=O)cc1	none
CCOC(=O)c1sc(=NC(=O)c2ccco2)n(C)c1C	CHX counter 60.1, Shiga toxin inh 73.2
O=C(Cc1ccccc1F)c1ccc(O)cc1O	none
Cc1cc2cc3c(cc2nc1SCc1ccccn1)OCCO3	none
CC(=O)c1c(C)[nH]c(C(=O)Nc2cccc(C(F)(F)F)c2)c1C	CHX counter 32, Shiga toxin inh 73
COc1cc(CNC(=O)c2cccc(COc3ccc(Cl)cc3)c2)cc(OC)c1	CHX counter 51.6, Shiga toxin inh 112.6
CC(C)CC(c1nnnn1Cc1cccs1)N1CCN(c2nc3ccccc3s2)CC1 (centres undefined)	CHX counter 20
COc1ccc(C(=O)/C=C/c2ccc(OC(=O)c3cc(OC)c(OC)c(OC)c3)cc2)cc1	none
CCC(C)NCC(=O)Nc1ccc(-c2nc3cc(NC(=O)CNC(C)CC)ccc3o2)cc1 (centres undefined)	none
Cc1c(C(=O)Nc2ccc(Cl)cc2)c2ccccn2c1C(=O)c1ccc(F)cc1	none
CCOC(=O)N1CCC(NC(=O)c2cnn(-c3cccc(C)c3)c2-n2cccc2)CC1	none (no result: CHX counter, AmpC inh no detg, Shiga toxin inh, SARS PLpro yeast, AMA1-RON2 inh)
CN(C)C(=O)c1cc(C(=O)c2ccc(F)cc2C(F)(F)F)c[nH]1	none
CCCOc1ccc(N2C(=O)CC(NCCc3ccc(S(N)(=O)=O)cc3)C2=O)cc1 (centres undefined)	AmpC detergent inconclusive
COc1ccccc1OCCCOc1c(C)cc(C)cc1Br	none
Cc1ccc(NC(=O)Cc2ccccc2)cc1S(=O)(=O)N1CCOCC1	none (no result: CHX counter, Shiga toxin inh, AmpC detergent)
Clc1ccccc1CN1CCN(/N=C/C=C/c2ccco2)CC1	CHX counter 26, Shiga toxin inh 58, AMA1-RON2 inh inconclusive
O=c1sc(Nc2ccccc2)nc2ccccc12	none
CN(C)C(=O)c1nc2ccccc2s1	CHX counter 28.3, Shiga toxin inh 73.9
CC1=NN(C(=O)Cn2nc([N+](=O)[O-])cc2C)C(O)(C(F)(F)F)C1 (centres undefined)	none
Cc1cccc(-n2c(O)c(/C=C3/C(c4ccccc4)=Nc4ccccc43)c(=O)[nH]c2=O)c1	CHX counter 20.0, Shiga toxin inh 32.3
c1ccc(-c2noc(-c3ccno3)n2)nc1	CHX counter 31, Shiga toxin inh 48
CCOC(=O)Cc1csc(NC(=O)Nc2ccc(OC(F)(F)F)cc2)n1	CHX counter 23, Shiga toxin inh 45
Cc1nnc(NC(=O)c2ccccc2F)s1	CHX counter 17.5, Shiga toxin inh 35.8
O=C(COC(=O)c1cc(-c2cccs2)nc2ccccc12)NC1CCS(=O)(=O)C1 (centres undefined)	none
O=C(Nc1ccc(C(=O)N2CCC(O)(c3ccc(Cl)c(C(F)(F)F)c3)CC2)cc1)c1ccc(Br)o1	none (no result: CHX counter, Shiga toxin inh)
Nc1nonc1-n1nnc(C(=O)N/N=C/c2ccco2)c1-c1ccccc1	none
Cc1cc(NS(=O)(=O)c2ccc(NC(=O)CSc3nnc(-c4ccco4)n3N)cc2)nc(C)n1	SARS PLpro yeast inconclusive
COc1ccccc1N1CCN(CCCNC(=O)c2nnc(Cc3ccc(F)cc3Cl)o2)CC1	none (no result: CHX counter, AmpC inh no detg, Shiga toxin inh, SARS PLpro yeast, AMA1-RON2 inh)
O=C(NCc1ccccc1)Oc1cccc(Cl)c1	CHX counter 9.6, AmpC detergent inconclusive
CCC(CC)c1nnc(NC(=O)C2COc3ccccc3O2)s1 (centres undefined)	CHX counter 36, Shiga toxin inh 67
O=C(NCc1ccccn1)/C(=N/O)c1ccccc1	CHX counter 36, Shiga toxin inh 31
O=[N+]([O-])c1cccnc1SCc1c(F)cccc1Cl	none
O=C(O)c1cccc(Cn2c(Cl)c(/C=N/NC(=O)c3cccc(O)c3)sc2=O)c1	CHX counter 24.5, Shiga toxin inh 74.8
Cc1nc2c(ccc3nc(NC(=O)c4ccc(S(=O)(=O)N(C)C)cc4)sc32)s1	none
O=C(O)c1ccc(NC(=O)c2cn(-c3ccccc3)nc2-c2ccc(F)cc2)cc1	CHX counter 38.9, Shiga toxin inh 94.3, AmpC detergent inconclusive
CCOC(=O)c1c(NC(=O)CSc2nnc(-c3c[nH]c4ccccc34)n2CCOC)sc2c1CCCCC2	AmpC inh no detg inconclusive
CCOC(=O)Nc1nc2ccccc2s1	CHX counter 31.4, Shiga toxin inh 66.0
O=[N+]([O-])c1ccc(Cl)c(/C=N/N2CCN(Cc3ccccc3Cl)CC2)c1	AMA1-RON2 inh inconclusive
COc1ccc(CCNC(=O)c2ccc(OCc3c(C)noc3C)cc2)cc1OC	none (no result: CHX counter, Shiga toxin inh)
C=C1CCN(C(C(=O)NCc2ccc(Cl)c(Cl)c2)C(C)C)S(=O)(=O)c2ccccc21 (centres undefined)	none (no result: AmpC inh no detg, SARS PLpro yeast, AmpC detergent, AMA1-RON2 inh)
